Experimental data: PubChem BioAssay (EPA / NIEHS)
“And” between values parts separate entries of the source, which are not always exact repeats. Equal entries are not always repeated. The source holds several records for some structures; these can differ, active in one and inactive in another. The source made the active and inactive calls. How the source made its calls: active means hit-call score of the fitted dose curve at least 0.9, where 1 is the maximum; inactive means score below 0.9.

How the values were obtained:
[1] = BSK_3C_TissueFactor: BioMAP Diversity Plus: 3C Assay for Tissue Factor Biomarker Activity (AID 2282997); settings: BioMAP 3C HUVEC, tissue factor biomarker readout; actives raise or lower the signal
Method in brief: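 Primary human umbilical vein endothelial cells in the 3C system were exposed to test chemical for 24 h, then Tissue Factor measured by ELISA. Activity was fitted bidirectionally against DMSO as negative control and baseline.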

[2] = BSK_3C_uPAR: BioMAP Diversity Plus: 3C Assay for Urokinase-type plasminogen activator receptor (uPAR) Biomarker Activity (AID 2282998); settings: BioMAP 3C HUVEC, uPAR biomarker ELISA; actives raise or lower the signal
Method in brief: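 In this endothelial cell-based assay, human umbilical vein primary cells were treated with chemicals and harvested at 24 h. uPAR was quantified using ELISA, with gains or losses fitted relative to DMSO controls.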

[3] = BSK_4H_Eotaxin3: BioMAP Diversity Plus: 4H Assay for Eotaxin 3 Biomarker Activity (AID 2283000); settings: primary human endothelial cells (HUVEC); actives raise or lower the signal
Method in brief: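 HUVEC, 24 h post-dose, ELISA for Eotaxin-3/CCL26. Gain or loss of signal fitted bidirectionally vs DMSO baseline.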

[4] = read-out: Intercellular Adhesion Molecule 1 (ICAM1), ICAM1 (gene 3383); assay: BSK_3C_ICAM1: BioMAP Diversity Plus: 3C Assay for Intercellular Adhesion Molecule 1 (ICAM1) Biomarker Activity (AID 2283003); settings: primary human endothelial cells (HUVEC); actives raise or lower the signal
Method in brief: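 Human vascular endothelial primary cells, 3C conditions, 24 h treatment. ICAM-1 by ELISA.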

[5] = BSK_3C_Proliferation: Cell Proliferation Assessment in the BioMAP Diversity Plus: 3C Assay (AID 2283006); settings: primary human endothelial cells (HUVEC);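 further: potency may reflect either rise or fall in cell number versus DMSO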
Method in brief: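 Proliferation of human vascular endothelial primary cells after 48 h dosing, quantified as SRB-stained protein at 560 nm relative to DMSO.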

[6] = read-out: E-selectin (Homo sapiens) (UniProt P16581); assay: BSK_3C_Eselectin: BioMAP Diversity Plus: 3C Assay for Eselectin Biomarker Activity (AID 2283015); settings: primary human endothelial cells (HUVEC); actives raise or lower the signal;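 further: cell surface E-selectin protein quantified by ELISA 24 h after dosing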
Method in brief: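 Primary human umbilical vein endothelial cells (3C system) were dosed with chemical and cell-surface E-selectin measured by ELISA 24 h later. Bidirectional curve fitting used DMSO as negative control and baseline.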

[7] = read-out: Interleukin-1 alpha (IL1a), IL1A (gene 3552); assay: BSK_BE3C_IL1a: BioMAP Diversity Plus: BE3C Assay for Interleukin-1 alpha (IL1a) Biomarker Activity (AID 2283016); settings: primary human bronchial epithelial cells; actives raise or lower the signal
Method in brief: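 Cultures of primary human bronchial epithelial cells receive test chemical. After 24 h, IL-1a is quantified by ELISA, while parallel wells are fixed in TCA and SRB-stained for total protein. Changes in either direction are fitted relative to DMSO.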

[8] = read-out: Monocyte Chemoattractant Protein-1 (MCP1), CCL2 (gene 6347); assay: BSK_3C_MCP1: BioMAP Diversity Plus: 3C Assay for Monocyte Chemoattractant Protein-1 (MCP1) Biomarker Activity (AID 2283017); settings: primary human endothelial cells (HUVEC); actives raise or lower the signal
Method in brief: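 Primary human umbilical vein endothelial cells (3C system) were exposed to test chemical for 24 h, after which MCP-1 was quantified by ELISA. Activity was fitted bidirectionally against DMSO as negative control and baseline.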

[9] = read-out: Human Leukocyte Antigen - DR isotype (HLADR), HLA-DRA (gene 3122); assay: BSK_3C_HLADR: BioMAP Diversity Plus: 3C Assay for Human Leukocyte Antigen - DR isotype (HLADR) Biomarker Activity (AID 2283019); settings: primary human endothelial cells (HUVEC); actives raise or lower the signal
Method in brief: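 Primary human umbilical vein endothelial cells (3C system) were dosed with compound and cell-surface HLA-DR was quantified by ELISA at 24 h. Activity was fitted bidirectionally against DMSO as negative control and baseline.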

[10] = read-out: Interleukin-8 (IL8), CXCL8 (gene 3576); assay: BSK_3C_IL8: BioMAP Diversity Plus: 3C Assay for Interleukin-8 (IL8) Biomarker Activity (AID 2283020); settings: primary human endothelial cells (HUVEC); actives raise or lower the signal
Method in brief: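 Human vascular endothelial cells (umbilical vein) in the 3C system; IL-8 level detected by ELISA at 24 h post-dose, with DMSO as baseline.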

[11] = BSK_3C_SRB: Viability Assessment in the BioMAP Diversity Plus: 3C Assay (AID 2283023); settings: primary human endothelial cells (HUVEC);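 further: fitted both ways against DMSO so a hit may be signal rise or drop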
Method in brief: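 Primary human umbilical vein endothelial cells in the 3C system were read 24 h after compound dosing. Total protein was stained with 0.1% sulforhodamine B after 10% TCA fixation and read at 560 nm, with bidirectional fitting against DMSO as baseline.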

[12] = read-out: Matrix Metallopeptidase 1 (MMP1), MMP1 (gene 4312); assay: BSK_BE3C_MMP1: BioMAP Diversity Plus: BE3C Assay for Matrix Metallopeptidase 1 (MMP1) Biomarker Activity (AID 2283024); settings: primary human bronchial epithelial cells; actives raise or lower the signal
Method in brief: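 Dose cells, wait 24 h, run MMP1 ELISA; cells are human bronchial epithelial primaries. Both increases and decreases relative to DMSO counted.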

[13] = read-out: Pselectin, SELP (gene 6403); assay: BSK_4H_Pselectin: BioMAP Diversity Plus: 4H Assay for Pselectin Biomarker Activity (AID 2283026); settings: primary human endothelial cells (HUVEC); actives raise or lower the signal
Method in brief: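 Human vascular endothelium from umbilical vein; P-selectin measured by ELISA at 24 h post-dose, with cytotoxicity checked by sulforhodamine B total-protein staining in parallel cultures (0.1% SRB after 10% TCA fixation, read at 560 nm).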

[14] = BSK_4H_SRB: Viability Assessment in the BioMAP Diversity Plus: 4H Assay (AID 2283027); settings: primary human endothelial cells (HUVEC);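 further: cells exposed to compound for 24 h before staining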
Method in brief: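 Absorbance at 560 nm of SRB-stained total protein served as the viability read-out in confluent primary human umbilical vein endothelium 24 h after chemical treatment. Curves were fitted bidirectionally against DMSO as negative control.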

[15] = BSK_BE3C_SRB: Viability Assessment in the BioMAP Diversity Plus: BE3C Assay (AID 2283028); settings: primary human bronchial epithelial cells
Method in brief: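 Human primary bronchial epithelial cells were exposed to test chemicals for 24 h. Total protein in parallel cultures was then measured by staining with 0.1% sulforhodamine B after 10% TCA fixation, with absorbance read at 560 nm. Activity was fitted bidirectionally against DMSO.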

[16] = read-out: Urokinase-type plasminogen activator receptor (uPAR), PLAUR (gene 5329); assay: BSK_4H_uPAR: BioMAP Diversity Plus: 4H Assay for Urokinase-type plasminogen activator receptor (uPAR) Biomarker Activity (AID 2283030); settings: primary human endothelial cells (HUVEC); actives raise or lower the signal
Method in brief: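 Primary human umbilical vein endothelial cells were exposed to chemical for 24 h before cell-surface uPAR was quantified by ELISA. Activity was fitted bidirectionally against the DMSO negative control baseline.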

[17] = read-out: Vascular endothelial growth factor receptor 2 (Homo sapiens) (UniProt P35968); assay: BSK_4H_VEGFRII: BioMAP Diversity Plus: 4H Assay for Vascular endothelial growth factor receptor 2 (VEGFR2) Biomarker Activity (AID 2283031); settings: primary human endothelial cells (HUVEC); actives raise or lower the signal;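 on AC50: cell-surface VEGFR2 protein level quantified by ELISA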
Method in brief: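 Primary human umbilical vein endothelial cells in the BioMAP 4H system were dosed with test chemical, and 24 h later VEGFRII was measured by ELISA. Activity was fitted bidirectionally against DMSO as negative control and baseline.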

[18] = read-out: Human Leukocyte Antigen - DR isotype (HLADR), HLA-DRA (gene 3122); assay: BSK_BE3C_HLADR: BioMAP Diversity Plus: BE3C Assay for Human Leukocyte Antigen - DR isotype (HLADR) Biomarker Activity (AID 2283032); settings: primary human bronchial epithelial cells; actives raise or lower the signal
Method in brief: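 Signal came from an ELISA for HLA-DR in human bronchial epithelial primary cells harvested 24 h after treatment; gain- and loss-of-signal fitting used DMSO controls as reference.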

[19] = read-out: Vascular cell adhesion molecule 1 (VCAM1), VCAM1 (gene 7412); assay: BSK_4H_VCAM1: BioMAP Diversity Plus: 4H Assay for Vascular cell adhesion molecule 1 (VCAM1) Biomarker Activity (AID 2283033); settings: primary human endothelial cells (HUVEC); actives raise or lower the signal
Method in brief: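 Endpoint derived from bidirectional fitting against DMSO controls of VCAM-1 ELISA signal in umbilical vein endothelial cells sampled at 24 h following treatment.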

Measured: AC50

Sequence of E-selectin (Homo sapiens) (P16581 whole entry, looked up): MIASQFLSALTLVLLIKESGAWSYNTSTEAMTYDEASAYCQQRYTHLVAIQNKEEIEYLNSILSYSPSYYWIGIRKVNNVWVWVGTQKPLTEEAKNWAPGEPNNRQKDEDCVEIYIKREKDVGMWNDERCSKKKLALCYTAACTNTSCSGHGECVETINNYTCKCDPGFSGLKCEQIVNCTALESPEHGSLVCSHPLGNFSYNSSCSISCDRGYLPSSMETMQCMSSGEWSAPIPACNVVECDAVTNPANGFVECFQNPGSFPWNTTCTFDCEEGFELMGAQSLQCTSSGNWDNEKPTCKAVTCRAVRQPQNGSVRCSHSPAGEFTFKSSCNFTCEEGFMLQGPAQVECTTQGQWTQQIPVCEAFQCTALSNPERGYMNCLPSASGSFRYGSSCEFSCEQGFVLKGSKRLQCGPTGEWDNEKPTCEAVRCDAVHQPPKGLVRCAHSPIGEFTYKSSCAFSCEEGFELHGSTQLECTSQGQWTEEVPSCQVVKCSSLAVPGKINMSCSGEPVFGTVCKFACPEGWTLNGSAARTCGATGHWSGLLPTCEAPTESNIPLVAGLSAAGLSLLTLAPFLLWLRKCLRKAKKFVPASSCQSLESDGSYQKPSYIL

[Cd+2].[Cl-].[Cl-]
inactive: [2] | [4] | [6] | [7] | [8] | [10] | [11] | [12] | [13] | [14] | [15] | [16] | [17]
active: [1] 1 µM and 863 nM | [3] 35.7 µM and 32.2 µM | [5] 30.1 µM and 30 µM | [9] 17 µM and 10.9 µM | [10] 20 µM | [13] 4.97 µM | [17] 6.83 µM | [18] 20 µM | [19] 31.6 µM and 27.1 µM
